The panel holds about 83,000 compounds, 20% with a hit somewhere; the sample as a whole holds those more often.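 Each cell line was grown in a 96-well plate and treated with one concentration of compound for 48 hours. Values below 10 were considered active.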 A number with no mark means an inactive call. The source made the active and inactive calls.
Experiments:
Test in all cases: NCI-60 one-dose screen, 48 h (100 = growth as untreated, 0 = no growth, -100 = all killed)
[1] = tested on: NCI-H522 lung; conditions: 10 µM unless noted
[2] = tested on: COLO 205 colon; conditions: 10 µM
[3] = tested on: MALME-3M melanoma; conditions: 10 µM unless noted
[4] = tested on: SNB-75 CNS; conditions: 10 µM unless noted
[5] = tested on: SNB-19 CNS; conditions: 10 µM unless noted
[6] = tested on: U251 CNS; conditions: 10 µM unless noted
[7] = tested on: SK-MEL-5 melanoma; conditions: 10 µM unless noted
[8] = tested on: SK-MEL-2 melanoma; conditions: 10 µM unless noted
[9] = tested on: EKVX NSCLC; conditions: 10 µM unless noted
[10] = tested on: TK-10 renal; conditions: 10 µM unless noted
[11] = tested on: ACHN renal; conditions: 10 µM unless noted
[12] = tested on: CCRF-CEM leukemia; conditions: 10 µM unless noted
[13] = tested on: SR leukemia; conditions: 10 µM
[14] = tested on: RPMI-8226 leukemia; conditions: 10 µM unless noted
[15] = tested on: T-47D breast; conditions: 10 µM unless noted
[16] = tested on: MDA-MB-435 melanoma; conditions: 10 µM unless noted
[17] = tested on: HCT-116 colon; conditions: 10 µM unless noted
[18] = tested on: IGROV1 ovarian; conditions: 10 µM
[19] = tested on: HOP-92 NSCLC; conditions: 10 µM unless noted

Compound | growth [1] | growth [2] | growth [3] | growth [4] | growth [5] | growth [6] | growth [7] | growth [8] | growth [9] | growth [10] | growth [11] | growth [12] | growth [13] | growth [14] | growth [15] | growth [16] | growth [17] | growth [18] | growth [19]
CNc1ccc(C(=O)CC(O)CCC(C)C2OC(=O)CC(O)CC(=O)CC(O)CC(O)CC(O)CC(O)CC3(O)CC(O)C(C(=O)OC)C(CC(O[C@@H]4O[C@H](C)[C@@H](O)[C@H](N)[C@@H]4O)/C=C/C=C/C=C/C=C/C=C/C=C/C=C/C2C)O3)cc1 (some centres undefined) | -13.2% (active) | 2.91% (active) | -78.6% (active) | 42.6% | 41.8% | 23.8% | 2.72% (active) | -8.57% (active) | -9.97% (active) | -47.6% (active) | -79.5% (active) | 14.9% | -11.5% (active) | 18.3% | -2.05% (active) | -1.58% (active) | -16.4% (active) | – | –
ClCCN(CCCl)c1ccc(C=NCCc2c[nH]c3ccccc23)cc1 | 92.4% | 106% | 76.7% | 82.5% | 89.8% | 72.6% | 75.8% | – | 106% | 88% | 44.5% | – | 31.9% | 85.6% | 80.6% | 110% | – | 84.2% | –
Nc1c(Br)cc2c3c(cccc13)-c1ccccc1-2 | – | 88.2% | – | 60.9% | 92.9% | 60.1% | 84.8% | 64.4% | 53.1% | – | 75.7% | 48.8% | 9.02% (active) | – | 38.6% | 78.8% | 81.4% | 48.1% | 25%
Oc1ccc2c3c1O[C@H]1c4[nH]c5ccccc5c4C[C@@]4(O)C(C2)N(CC2CC2)CC[C@]314 | – | 96.9% | 122% | 76.8% | 106% | 90.2% | 96.4% | 90.1% | – | 95% | 89.7% | 89.7% | 79.6% | 93.1% | 84.8% | 100% | – | 97.5% | 82.9%
CC(C)N=C(NC(C)C)N1CC1 | 98.2% | 113% | 124% | 95.4% | 115% | 105% | 113% | 112% | 102% | 122% | 109% | – | 122% | 121% | 111% | 103% | 111% | 123% | –
O=CC(Br)C(Br)c1ccccc1 (centres undefined) | 98% | 123% | 82.6% | 92.6% | 96% | 102% | 89.9% | 112% | – | 106% | – | -1.8% (active) | 16.1% | 89% | 37.2% | 99.3% | 2.83% (active) | – | –
O=[As]c1ccc(C(=O)c2ccc(Oc3ccccc3)cc2)cc1 (centres undefined) | -95.4% (active) | -89.2% (active) | -66.2% (active) | -92% (active) | -97.4% (active) | -100% (active) | -100% (active) | -95.2% (active) | -80.8% (active) | -98.8% (active) | – | -33.1% (active) | -23.9% (active) | -49.2% (active) | -47.2% (active) | -52% (active) | -99.2% (active) | -54.1% (active) | –
CC(C)CCC1(CCO)C(=O)NC(=S)NC1=O | – | – | – | 99.8% | 105% | 97.2% | – | 101% | 105% | 114% | 103% | 115% | 114% | – | 112% | 104% | 104% | 116% | 89.5%
O=[N+]([O-])c1cccc([As]=[As]c2cccc([N+](=O)[O-])c2)c1 (centres undefined) | – | – | -89.1% (active) | -100% (active) | -98.6% (active) | -96.1% (active) | -100% (active) | – | – | -98.4% (active) | – | – | -32% (active) | -39.3% (active) | -58.3% (active) | -91.5% (active) | – | -57.8% (active) | -99.3% (active)
OC1(c2ccc(Cl)cc2Cl)c2ccccc2C2=NCCN21 (centres undefined) | – | – | 100% | 94.2% | 101% | 89.5% | 83% | 98.2% | 97.9% | – | 103% | 90.5% | 80.5% | 82.3% | 93.3% | 98% | 78.8% | 78.9% | -2.5% (active)
[O]=[Sn]([CH]1CCCCC1)[CH]1CCCCC1 | -72.6% (active) | -89.9% (active) | -72.2% (active) | -99.9% (active) | -84.4% (active) | -85.2% (active) | -98.5% (active) | -63.2% (active) | -24.3% (active) | -93.8% (active) | -99.3% (active) | – | 14.8% | – | -86.7% (active) | – | -97.5% (active) | -90.9% (active) | –
S=P(NC1CCCCC1)(N1CC1)N1CC1 | 106% | 179% | 106% | 93.2% | 113% | 101% | 97% | 114% | 102% | 116% | 103% | 102% | 104% | 76.7% | 106% | 110% | 93.3% | 97.3% | –
COc1cc2c(cc1OC)CN(C)C(C)C2 (centres undefined) | 82.3% | 102% | 95.9% | 87.3% | 99% | 101% | 101% | 100% | 109% | 101% | 106% | 100% | 101% | 105% | 97.3% | – | – | 111% | –
O=CN1N=C(c2ccc3c(c2)OCO3)CC1c1sc(N(CCCl)CCCl)nc1Cl (centres undefined) | 74.7% | 104% | 106% | 90.8% | 91% | 98.6% | 101% | – | 97.9% | 95.3% | 93.4% | 92.1% | 87.6% | – | 84.1% | – | 83.8% | 93.2% | –
O=S(=O)(c1ccc(Cl)cc1)C(Cl)(Cl)Cl | 11% | 48% | 9.32% (active) | 39.6% | 82.9% | 52.1% | 42.5% | 25.1% | 40.6% | 50.6% | 26.1% | 25.3% | 15.1% | 18% | 11.4% | -14.8% (active) | 42.2% | 33.6% | –
CC(C)(C)NCC(O)c1ccccc1Cl (centres undefined) | -37.2% (active) | 5.34% (active) | 35.8% | -24.4% (active) | 27.8% | 10.2% | – | -20.2% (active) | 53.6% | 17.3% | 53.7% | 10.5% | – | 6.19% (active) | 51.5% | -52.5% (active) | 7.48% (active) | 45.5% | –
Cc1cc(C)nc(C)c1.[Cl][Hg][Cl] | 3.42% (active) | 123% | 92.8% | 96% | 104% | 91.6% | 106% | 98.7% | – | 108% | 101% | – | – | 98.9% | 81.8% | 83.9% | 108% | 106% | –
S=P(Nc1ccccc1)(Nc1ccccc1)c1ccccc1 | – | – | 142% | 96.7% | 85.3% | 92.1% | – | – | 90% | – | 102% | 95.3% | – | 82.5% | 87.5% | 101% | 81.1% | 101% | 84.1%
CC1=C(SCCC(=O)OCC(=O)NCCC[Te]c2ccccc2)C(=O)c2ccccc2C1=O | -6.75% (active) | 47.6% | -7.94% (active) | 19.2% | 9.54% (active) | – | -61.4% (active) | -33.4% (active) | -3.84% (active) | 18.9% | – | 2.25% (active) | – | -8.41% (active) | 18.9% | 4.67% (active) | -12.9% (active) | -35.5% (active) | –
C1CNC2CCCC2C1 (centres undefined) | 91.7% | 102% | 99.4% | 86.3% | 111% | – | 96.7% | 106% | – | 103% | 103% | 106% | – | 101% | 108% | – | 108% | 117% | –
